In test [1] the target is Lysosomal acid glucosylceramidase (Homo sapiens) (UniProt P04062). Nature of the test: Glucocerebrosidase-p2 (AID 348; in the data active = potency below about 10 µM; also: potency is read from the fitted curve at half-maximal effect). Conditions: purified GBA, blue fluorogenic substrate, 40 min. The method in brief: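 Normal human glucocerebrosidase (0.2 nM) with blue fluorogenic substrate (80 uM final) in citrate/phosphate pH 5.9 with 10mM sodium taurocholate, 0.01% tween-20; 40 min RT, NaOH/glycine stop; fluorescence Ex 365/Em 440; AC50 from a titration from 0.6 nM upwards.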

The nature of test [2]: AP1 Signaling Pathway (AID 357). Also: % is scaled to controls: 0 for no effect and ±100 for the full control effect. Conditions: ME-180 AP-1-bla reporter, EGF-induced, beta-lactamase ratio, 5 h; at 7.69 µM (top of the series) unless noted. The method in brief:
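AP-1-bla ME-180 cells with beta-lactamase reporter under AP-1 response element, stimulated with EC50 EGF; compounds titrated, 5 hours at 37 degrees Celsius. CCF4 read at 460/530 nm ratio; positive and negative modulators judged by AC50.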

The target in test [3] is Cytochrome P450 1A2 (Homo sapiens) (UniProt P05177). Nature of the test: p450-cyp1a2 (AID 410; calls by dose curve; also: potency is read from the fitted curve at half-maximal effect;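 as to activity change, negative = inhibition: -100% = full effect of reference inhibitor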). The following applies: recombinant CYP1A2, luciferin-ME demethylation, luminescence; series mostly up to 11.4 µM. Summed up:
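O-Demethylation of luciferin 6' methyl ether by human CYP1A2 is monitored as luciferase luminescence. Substrate sits at Km (100uM); enzyme is 20nM. Values are scaled to 57 uM furafylline as maximal inhibition.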

Test [4] in a line: Stat Signaling Pathway (AID 446).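 Also: ME-180 cervical cancer cells given 40 pM IL-6 alongside compound; SIE-controlled beta-lactamase reporter measured as 460/530 nm FRET emission ratio; % is scaled to controls: 0 for no effect and ±100 for the full control effect.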 The following applies: ME-180 (cervical carcinoma) SIE beta-lactamase reporter, IL-6 stimulated, 5 h; at 7.69 µM (top of the series) unless noted. Summed up:
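Emission at 460 and 530 nm (excitation 405 nm) reports SIE-controlled beta-lactamase in ME-180 cells. Cells received compound with 40 pM IL-6 for 5 hrs at 37 C; data scaled between 300 pM IL-6 and 125 nM JAK-inhibitor controls.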

Test [5] addresses Glucocorticoid receptor (Homo sapiens) (UniProt P04150). Nature of the test: GR-GFP Redistribution (AID 450;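 active = compounds whose dose series gives a full or clear partial fitted curve of increased nuclear translocation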; also: potency is read from the fitted curve at half-maximal effect). The following applies: U2OS GR-GFP nuclear translocation, laser cytometry, 2 h.
Test [6] has the same target. Nature of the test: GR-EFC Redistribution (AID 451; calls by dose curve; also: potency is read from the fitted curve at half-maximal effect). The following applies: CHO-K1 GR-EFC translocation, beta-gal luminescence, 2 h. The method in brief: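 Translocation of GR-ED fusion to nuclear EA restores b-gal, read by luminescence after 1 h room-temperature detection. Engineered CHO-K1 biosensor cells, 1,000/well, exposed 2 h at 37 C to titrations up to 46 uM final.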

For test [7], the target named is Mitogen-activated protein kinase 10 (Mus musculus) (UniProt Q61831). Nature of the test: JNK3 AlphaScreen Assay (AID 530).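 Also: kinase came from lysate of stimulated human HepG2 cells; signal reports phosphorylation of biotinylated GST-cJun 1-79 at Ser73 with 10 µM ATP; % is scaled to controls: 0 for no effect and ±100 for the full control effect.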 The following applies: JNK3 lysate, c-Jun phosphorylation; series mostly up to 11.4 µM. The method in brief:
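qHTS titrations with 15 min compound pre-incubation before adding ATP (10 uM final). Read-out: AlphaScreen of Ser73-phosphorylated biotin-GST-cJun using HepG2 lysate JNK3 activated by IL-1β and TNFα.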
In general terms: Alpha assays give light when donor and acceptor beads are brought close together.

Test [8] concerns the target 3',5'-cyclic-AMP phosphodiesterase 4B (Homo sapiens) (UniProt Q07343). Put plainly: qHTS Assay for Inhibitors of PDE-IV (AID 607; active = well fitted activation curve with a large enough effect in the main read-out, with a control signal flat, not every such curve was filed as active; also: % of control where 0% means no effect). Conditions: HEK293 ACTOne CNG channel cells, membrane potential fluorescence; series mostly up to 22.9 µM. The method in brief:
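The readout is membrane depolarisation from a cAMP-sensing CNG channel, detected with a potential dye at ex 535/em 590. Cells were HEK293-derived (endogenous PDE-IV) at 1000 cells/well, titrated up to 22.9 uM final.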
(In general: Quantitative high-throughput screening tests each substance at several concentrations.)

The target of test [9] is Cytochrome P450 2D6 (Homo sapiens) (UniProt P10635). Put plainly: qHTS Assay for Inhibitors and Substrates of Cytochrome P450 2D6 (AID 891; active = well fitted curve in the direction sought with a large enough effect; an effect the other way counts as inactive or inconclusive; also: potency is read from the fitted curve at half-maximal effect; nearly all actives have a fitted effect of over 60% in size). The following applies: recombinant CYP2D6, luciferin-ME EGE luminescence; series mostly up to 11.4 µM. Summed up:
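Luminescent read-out of luciferin formed by 5 nM human CYP2D6 demethylating 30 uM Luciferin-ME EGE (Km level) over 60 min at room temperature after NADPH regeneration addition. Data normalized to full inhibition by 1.43 uM quinidine.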

Test [10] has as its target Cytochrome P450 3A4 (Homo sapiens) (UniProt P08684). Nature of the test: qHTS Assay for Activators of Cytochrome P450 3A4 (AID 885; active = well fitted curve in the direction sought with a large enough effect; an effect the other way counts as inactive or inconclusive; also: nearly all actives have a fitted effect of over 65% in size). Conditions: recombinant CYP3A4, Luciferin-PPXE luminescence, 60 min; series mostly up to 11.4 µM. Summed up:
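Activators are scored by enhanced luminescence from CYP3A4 conversion of luciferin-PPXE (25uM, equal to KM) to luciferin, after 60 min at RT with an NADPH-regenerating system.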

Each structure is given as a SMILES string. Values without a mark were called inactive. Results filed as inconclusive are left out. Activity calls are given as the source filed them. Unless noted, calls follow the shape of the dose curve; as a rule, active = well fitted curve in either direction with a large enough effect (not every such curve was filed as active); inconclusive = small, poorly fitted or top-dose-only effect, or another doubt; inactive = flat fitted curve, though single readings scatter.

Sequence of Glucocorticoid receptor (Homo sapiens) (P04150 whole entry, looked up, the tested form may be a part): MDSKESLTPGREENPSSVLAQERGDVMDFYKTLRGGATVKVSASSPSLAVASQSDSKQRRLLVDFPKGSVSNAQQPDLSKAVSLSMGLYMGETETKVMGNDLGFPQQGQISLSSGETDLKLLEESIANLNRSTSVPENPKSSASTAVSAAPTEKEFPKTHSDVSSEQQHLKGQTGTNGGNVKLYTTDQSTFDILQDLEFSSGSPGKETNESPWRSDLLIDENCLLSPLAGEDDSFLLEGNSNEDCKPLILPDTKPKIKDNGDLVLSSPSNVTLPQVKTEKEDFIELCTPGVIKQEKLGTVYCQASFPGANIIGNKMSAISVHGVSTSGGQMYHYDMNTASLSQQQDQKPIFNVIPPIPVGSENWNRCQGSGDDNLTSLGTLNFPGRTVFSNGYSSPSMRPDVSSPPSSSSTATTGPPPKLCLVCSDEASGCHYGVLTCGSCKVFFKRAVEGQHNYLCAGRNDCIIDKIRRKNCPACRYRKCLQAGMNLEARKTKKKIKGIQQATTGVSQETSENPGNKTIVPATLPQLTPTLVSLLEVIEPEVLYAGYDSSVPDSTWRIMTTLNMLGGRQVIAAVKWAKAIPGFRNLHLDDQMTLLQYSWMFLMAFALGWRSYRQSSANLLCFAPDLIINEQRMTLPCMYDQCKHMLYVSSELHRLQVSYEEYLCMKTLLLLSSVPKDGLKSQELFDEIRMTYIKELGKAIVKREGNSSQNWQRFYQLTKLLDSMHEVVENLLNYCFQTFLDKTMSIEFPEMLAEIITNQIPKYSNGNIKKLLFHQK
Sequence of Cytochrome P450 1A2 (Homo sapiens) (P05177 whole entry, looked up): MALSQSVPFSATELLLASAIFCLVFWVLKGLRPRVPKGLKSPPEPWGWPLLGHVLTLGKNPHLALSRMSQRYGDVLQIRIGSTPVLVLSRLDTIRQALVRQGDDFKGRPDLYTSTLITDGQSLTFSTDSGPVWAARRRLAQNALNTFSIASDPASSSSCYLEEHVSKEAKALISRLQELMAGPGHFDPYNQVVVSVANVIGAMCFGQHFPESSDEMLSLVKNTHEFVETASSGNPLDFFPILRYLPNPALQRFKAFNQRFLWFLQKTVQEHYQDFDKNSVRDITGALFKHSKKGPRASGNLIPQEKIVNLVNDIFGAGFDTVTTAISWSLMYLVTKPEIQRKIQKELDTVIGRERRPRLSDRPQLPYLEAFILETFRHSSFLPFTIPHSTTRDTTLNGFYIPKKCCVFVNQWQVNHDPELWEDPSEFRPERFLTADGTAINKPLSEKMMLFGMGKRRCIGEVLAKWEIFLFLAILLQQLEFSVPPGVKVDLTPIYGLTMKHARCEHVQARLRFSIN
Sequence of Cytochrome P450 2D6 (Homo sapiens) (P10635 whole entry, looked up): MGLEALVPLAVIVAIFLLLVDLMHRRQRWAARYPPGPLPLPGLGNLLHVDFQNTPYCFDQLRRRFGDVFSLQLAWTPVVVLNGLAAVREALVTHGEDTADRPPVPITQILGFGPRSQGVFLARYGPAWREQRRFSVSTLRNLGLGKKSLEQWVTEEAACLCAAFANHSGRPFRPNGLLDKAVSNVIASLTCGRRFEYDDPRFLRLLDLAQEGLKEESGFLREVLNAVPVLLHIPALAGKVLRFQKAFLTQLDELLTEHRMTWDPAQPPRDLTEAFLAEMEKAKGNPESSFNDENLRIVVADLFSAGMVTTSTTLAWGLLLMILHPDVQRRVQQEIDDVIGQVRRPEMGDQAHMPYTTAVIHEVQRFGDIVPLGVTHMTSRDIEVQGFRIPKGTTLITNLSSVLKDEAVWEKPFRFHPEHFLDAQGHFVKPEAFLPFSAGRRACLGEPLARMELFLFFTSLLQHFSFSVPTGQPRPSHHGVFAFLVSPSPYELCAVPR
Sequence of 3',5'-cyclic-AMP phosphodiesterase 4B (Homo sapiens) (Q07343 whole entry, looked up): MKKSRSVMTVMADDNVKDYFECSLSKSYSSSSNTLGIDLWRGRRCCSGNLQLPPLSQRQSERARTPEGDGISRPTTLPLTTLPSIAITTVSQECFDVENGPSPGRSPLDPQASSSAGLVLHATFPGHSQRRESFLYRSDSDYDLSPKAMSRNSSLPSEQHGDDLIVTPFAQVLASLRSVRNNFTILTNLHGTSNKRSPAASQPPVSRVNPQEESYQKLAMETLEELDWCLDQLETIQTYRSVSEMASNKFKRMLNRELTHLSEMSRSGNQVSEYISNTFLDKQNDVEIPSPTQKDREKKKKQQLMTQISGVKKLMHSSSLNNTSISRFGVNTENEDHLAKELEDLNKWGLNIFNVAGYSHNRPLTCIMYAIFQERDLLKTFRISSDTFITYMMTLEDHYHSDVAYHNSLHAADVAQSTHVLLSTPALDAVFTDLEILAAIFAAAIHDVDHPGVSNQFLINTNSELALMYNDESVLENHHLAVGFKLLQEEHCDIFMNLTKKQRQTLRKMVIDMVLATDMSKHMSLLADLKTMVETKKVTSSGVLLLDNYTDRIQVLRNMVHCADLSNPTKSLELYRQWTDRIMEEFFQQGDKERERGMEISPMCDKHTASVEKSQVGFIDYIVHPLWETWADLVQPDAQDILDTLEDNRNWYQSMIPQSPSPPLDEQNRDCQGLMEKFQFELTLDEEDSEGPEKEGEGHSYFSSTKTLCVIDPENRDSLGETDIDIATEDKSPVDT
Sequence of Lysosomal acid glucosylceramidase (Homo sapiens) (P04062 whole entry, looked up): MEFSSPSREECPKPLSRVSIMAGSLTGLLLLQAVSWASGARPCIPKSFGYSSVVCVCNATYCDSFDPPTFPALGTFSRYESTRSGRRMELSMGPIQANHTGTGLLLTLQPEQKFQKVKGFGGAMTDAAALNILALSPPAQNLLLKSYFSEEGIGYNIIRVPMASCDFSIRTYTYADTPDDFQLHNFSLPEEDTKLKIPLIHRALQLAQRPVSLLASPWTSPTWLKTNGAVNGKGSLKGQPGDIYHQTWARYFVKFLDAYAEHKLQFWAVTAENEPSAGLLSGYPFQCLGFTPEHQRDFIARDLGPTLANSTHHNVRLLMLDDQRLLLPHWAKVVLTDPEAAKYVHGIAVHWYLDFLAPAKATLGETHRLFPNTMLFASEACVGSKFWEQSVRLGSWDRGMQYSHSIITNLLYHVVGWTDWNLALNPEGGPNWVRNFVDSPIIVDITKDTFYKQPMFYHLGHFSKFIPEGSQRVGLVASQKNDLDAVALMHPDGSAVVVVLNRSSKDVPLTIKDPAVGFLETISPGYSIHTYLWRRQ
Sequence of Cytochrome P450 3A4 (Homo sapiens) (P08684 whole entry, looked up): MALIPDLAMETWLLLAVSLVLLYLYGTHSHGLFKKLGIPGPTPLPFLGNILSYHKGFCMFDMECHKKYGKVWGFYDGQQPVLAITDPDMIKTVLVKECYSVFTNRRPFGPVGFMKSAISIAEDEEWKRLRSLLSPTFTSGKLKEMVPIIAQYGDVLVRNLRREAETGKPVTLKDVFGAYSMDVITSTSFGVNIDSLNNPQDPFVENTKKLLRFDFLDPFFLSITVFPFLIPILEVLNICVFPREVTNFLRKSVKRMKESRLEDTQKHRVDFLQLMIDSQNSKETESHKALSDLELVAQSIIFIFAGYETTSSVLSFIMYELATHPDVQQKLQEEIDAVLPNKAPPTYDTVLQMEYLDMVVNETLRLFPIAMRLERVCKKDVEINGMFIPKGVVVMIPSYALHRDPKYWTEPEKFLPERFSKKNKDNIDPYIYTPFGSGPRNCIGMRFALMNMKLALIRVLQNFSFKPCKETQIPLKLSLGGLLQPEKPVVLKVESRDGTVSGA

As for `Cc1cc2ccccc2c[n+]1CC(O)C[n+]1cc2ccccc2cc1C`, the Potency in test [1] was more than 11.4 µM; in test [5] it was more than 46 µM; in test [6], more than 9.22 µM; in test [9], 0.0251 µM (active). Moreover, the activity change, negative = inhibition in test [2] is -5.85%. In addition, the Potency entry in test [3], in [7] and in test [8] was “inactive” in each case. Besides, in [4], the activity, negative = inhibition was 4.97%.

Regarding `CC1(C)N=C(N)N=C(N)N1c1cccc(CSc2ccccc2)c1`, the Potency in test [1] is more than 11.4 µM; in test [5], more than 46 µM; in test [6], more than 9.22 µM; in test [9], 0.251 µM (active). In addition, the activity change, negative = inhibition in test [2] was -4.06%; in [3], -17.2% [at 2.29 µM]. Moreover, the activity, negative = inhibition in test [4] was 2.13%. The Potency entry in test [7] and in test [8] was “inactive” in each case.

Turning to `c1ccc(/C(=N/Nc2nc3ccccc3s2)c2ccccn2)cc1`, the Potency is more than 11.4 µM in [1], 3.16 µM (active) in [3], more than 46 µM in test [5] and more than 9.22 µM in test [6]. Also, in test [2], the activity change, negative = inhibition is -20.5%. The activity, negative = inhibition in [4] is -1.49%. Also, the Potency entry in test [7], in test [8] and in test [10] was “inactive” in each case.

Consider `NNC(=O)c1ccc[n+](CCc2ccccc2)c1`, for which the Potency is more than 11.4 µM in [1], more than 46 µM in test [5], more than 9.22 µM in [6] and 2 µM (active) in [9]. The activity change, negative = inhibition in test [2] was 11.3%. In addition, the Potency result in test [3], in test [7] and in test [8] was “inactive” in each case. Also, the activity, negative = inhibition in [4] is -0.167%.

With `CC1(C)N=C(N)N=C(N)N1CCCCc1ccccc1`, the Potency was more than 11.4 µM in test [1], more than 46 µM in [5], more than 9.22 µM in test [6] and 3.16 µM (active) in test [9]. In addition, the activity change, negative = inhibition is 7.1% in test [2] and -4.3% [at 2.29 µM] in test [3]. Further, in test [4], the activity, negative = inhibition was 0.495%. Also, the Potency result in test [7] and in test [8] was “inactive” each time.

For the compound `Cn1ncc2c(Nc3cccc(Cl)c3)nc(Nc3cccc(Cl)c3)nc21`, the Potency in [1] was 7.36 µM (active); in test [3] it was 3.98 µM (active); in test [5], more than 46 µM; in test [6], more than 9.22 µM. Also, the activity change, negative = inhibition in test [2] is -0.941%. The activity, negative = inhibition in [4] is 4.09%. In addition, the Potency result in test [7], in test [8] and in test [10] was “inactive” in each case.

With `Clc1ccc2c(c1)N(CCCN1CCCC13CCCCC3)c1ccccc1S2`, the Potency is more than 11.4 µM in test [1], more than 46 µM in test [5], more than 9.22 µM in [6] and 0.0079 µM (active) in test [9]. Also, the activity change, negative = inhibition in [2] is 19%; in test [3] it was -6.2% [at 2.29 µM]. Also, the activity, negative = inhibition in test [4] is 11.1%. Further, the Potency entry in [7] and in test [8] was “inactive” throughout.

The record behind these values is PubChem BioAssay (NCATS).
